This is an account of results in PubChem BioAssay AID463173 (ICCB-Longwood Screening Facility, Harvard Medical School, 2010).

Among all 52,000 compounds or so, about 4,300 (8.3%) were called active. Cut-off read from the data, not from the text of the source: active = survival mostly below about 52% (no sharp cut-off); inactive = mostly above about 56%. The sample as a whole holds a higher share of actives than the screen did.

For this test, the system named is DeltatarO mutant. The experiment in a line: growth inhibition of S. aureus wild type versus tarO mutant, primary screen, teichoic acid synthesis inhibitors, RN4220, OD600 (AID 463173). To be noted: OD600, 18 h, hits give low values, screened at 18.75 µg/mL (by protocol).
Regarding `Cc1cccc(-n2ncc3c(N4CCN(CCO)CC4)ncnc32)c1`, the survival was 83% (inactive). Next, `CCOC(=O)c1ccc(N2C(=O)c3n[nH]c(C)c3C2c2ccc(C(C)(C)C)cc2)cc1` (stereo not given): 87% (inactive); `CCOC(=O)c1c(NC(=O)CS(=O)(=O)c2ccc(C)cc2)sc2c1CCC(C)C2` (stereo not given): 102% (inactive); `CCC(=O)N1c2ccc(S(=O)(=O)CCC(=O)N3CCN(c4cc(C)ccc4C)CC3)cc2CC1C` (stereo not given): 85% (inactive). The value for `Cc1ccc2cc3cc(C(=O)N(C)c4ccccc4C)oc3nc2c1` was 53% (active); that for `CCN1Cc2cccc(C(=O)Nc3ccc(F)cc3)c2C1=O` was 129% (inactive). The value for `CCOc1ccccc1C(=O)N(C)c1ccccc1` was 92% (inactive); that for `O=C(N=Nc1c(O)[nH]c2ccccc12)C1CC1c1ccccc1` (stereo not given) was 35% (active). Turning to `COc1ccc(CCNC(=O)Cn2nc(-c3ccc(Cl)cc3)ccc2=O)cc1OC`, the survival is 75% (inactive). Next, `CCCOC1(C(F)(F)F)NC(=O)N(c2ccc(Cl)cc2)C1=O` (stereo not given): 66% (inactive). The value for `Cc1c(-c2ccccc2)n(-c2ccccc2O)c2nc3c(c(=O)n(C)c(=O)n3C)n12` was 94% (inactive); that for `COc1ccc(C)c2sc(N(Cc3cccnc3)C(=O)COc3ccccc3)nc12` was 85% (inactive); that for `Cc1cc(OCC(=O)N(Cc2ccc(N(C)C)cc2)C2CCS(=O)(=O)C2)cc(C)c1Cl` (stereo not given) was 97% (inactive). The value for `CCOc1ccccc1C(=O)Nc1ccc2nc(N(CC)CC)cc(C)c2c1` was 65% (active); that for `CCOc1ccc(Nc2c(S(=O)(=O)c3ccc(C)cc3)cnc3ccc(F)cc23)cc1` was 64% (inactive); that for `Cc1ccc(C)c(NC(=O)Cn2c(SCC(=O)NCc3ccccc3)nc3ccccc32)c1` was 101% (inactive).

For `CCc1sc(Nc2cccc(C)c2)nc1-c1cc2cccc(OC)c2oc1=O`, the survival was 94% (inactive). For `Cc1csc2nc(-c3cccc(NC(=O)c4c(F)cccc4F)c3)cn12`, the survival was 128% (inactive).

As for `NC(=O)c1ccccc1NC(=O)Cn1nc(Cc2cccnc2)c2ccccc2c1=O`, the survival was 71% (inactive). The value for `CCOC(=O)c1ccc(-n2c(CCC(=O)O)ccc2-c2ccc(Br)cc2)cc1` was 19% (active); that for `COc1ccc(C(=O)Nc2ccc(N3CCN(c4ccccc4)CC3)c(C(=O)O)c2)cc1` was 94% (inactive); that for `CCNC(=O)c1ccc(CSc2nc3cccnc3n2Cc2ccc(OC)cc2)cc1` was 0% (active). Next, `COC(=O)C(C)(C)Sc1nnc2c(n1)[nH]c1c(C)cc(C)cc12`: 55% (inactive); `CCn1c(=O)n(-c2ccc(F)cc2)c(=O)c2sc3ccccc3c21`: 88% (inactive). The value for `Oc1ccccc1C1OCC(C2CC=CCC2)CO1` (stereo not given) was 96% (inactive); that for `Cc1cccn2c(=O)c(C(=O)NCCc3ccccc3)cnc12` was 58% (inactive); that for `O=C(O)c1cc2ccccc2[nH]c1=O` was 107% (inactive). On to `CCCCc1ccc(NC(=O)CSc2nc3ccccc3nc2N2CCCCC2)cc1`, for which the survival was 30% (active). Next, `CCn1cc(C(=O)NCCc2ccc(C)cc2)c(=O)c2cc(S(=O)(=O)N3CCc4ccccc4C3)ccc21`: 67% (inactive). Next, `CC(=O)Nc1ccc(NC(=O)c2oc3c(c2C)-c2nn(Cc4ccccc4Cl)cc2CC3)cc1`: 61% (inactive); `CCOc1ccc(C(=O)NC2CCN(C(=O)NCc3ccccc3)CC2)cc1`: 84% (inactive).

With `O=C(Nc1ccc2nn(-c3ccc(Cl)cc3)nc2c1)c1cc2ccccc2o1`, the survival is 65% (inactive). As for `CCN(CC)C(=O)Cn1c(=O)n(-c2ccc(OC)cc2OC)c(=O)c2c(C)c(C(=O)N(CC)CC)sc21`, the survival is 89% (inactive). Next, `CCN1c2ccccc2-c2nc(SCC(=O)Nc3c(C)cc(C)cc3C)ncc2S1(=O)=O`: 102% (inactive); `Cc1ccc(NC(=O)Cn2nc(C)c3nn(-c4ccc(Cl)cc4)c(C)c3c2=O)cc1C`: 75% (inactive); `CC(=O)Nc1ccc(OCC(O)CN2CCN(c3ccc(C)c(Cl)c3)CC2)cc1` (stereo not given): 76% (inactive). Turning to `Cc1ccccc1NC(=O)Cn1c(=O)n(CCC(=O)NCc2ccc3c(c2)OCO3)c(=O)c2sccc21`, the survival is 150% (inactive). The value for `COc1ccccc1OCC(=O)N(Cc1cccs1)C1CCS(=O)(=O)C1` (stereo not given) was 53% (inactive); that for `Cc1ccc(NC(=O)c2ccco2)cc1NC(=O)CSc1ncnc2sc3c(c12)CCC3` was 54% (inactive); that for `CNC(=O)Cn1nc(-c2ccc(Cl)cc2)c2ccccc2c1=O` was 52% (inactive). Take `CCN(CC)c1ccc(NC(=O)c2ccccc2F)cc1`: the survival is 63% (active). Next, `CCC(Oc1ccccc1)C(=O)Nc1ccc(OCc2cc(=O)n3ccc(C)cc3n2)cc1` (stereo not given): 91% (inactive); `O=C(/C=C/c1cn(CC(O)CN2CCCCCC2)c2ccccc12)c1ccc(Br)cc1` (stereo not given): -3% (active); `CCc1nnc2c(N3CCN(c4cc(Cl)ccc4C)CC3)nc3ccccc3n12`: -5% (active). The value for `Cc1cccc(NC(=O)CSc2nc(=O)n(Cc3ccccn3)c3c2CCC3)c1C` was 85% (inactive); that for `FC(F)(F)Oc1ccc2c(c1)NC(c1ccncc1)=NC(c1cccs1)=N2` was 91% (inactive). On to `Cn1c(=O)c2c(-c3ccccc3Cl)n(-c3cc(Cl)ccc3O)cc2n(C)c1=O`, for which the survival is 53% (active).

For `CC(C)=CCC(C)(C)CNc1ccc(C)cc1`, the survival was 66% (inactive). As to `COC(=O)c1c(NC(=O)c2cc3ccccc3c(=O)o2)sc2c1CCCC2`, the survival is 89% (inactive). Next, `CCOc1ccccc1NC(=O)Cn1cc(C(=O)c2ccc(Cl)cc2)c(=O)c2ccc(C)nc21`: 87% (inactive); `Cc1cccc(N2CCN(C(=O)c3nn(C)c4c3CS(=O)(=O)c3ccccc3-4)CC2)c1C`: 67% (inactive).

For the molecule `CN(Cc1ccccc1)C(=O)CSc1nnc(-c2cccc(Cl)c2)o1`, the survival is 85% (inactive). On to `Cc1cccc(NC(=O)C(Cc2ccccc2)n2cccc2)c1C` (stereo not given), for which the survival was 75% (inactive).

For the molecule `Cc1ccc(CCNC(=O)C(C)n2nc(C)c3c(C)n(-c4ccc(C)cc4)nc3c2=O)cc1` (stereo not given), the survival is 86% (inactive). The value for `Cc1ccccc1C(=O)Nc1nnc(S(=O)(=O)N2CCc3ccccc32)s1` was 95% (inactive). Next, `CCN(CC)C(=O)c1cc(-c2ccccc2)on1`: 101% (inactive); `CC(=O)c1cccc(NC(=O)Cn2ccn3nc(-c4ccccc4)cc3c2=O)c1`: 83% (inactive).

On to `O=C(Nc1cc(C(F)(F)F)ccc1Cl)c1ccc2c(c1)CCN2S(=O)(=O)c1ccccc1`, for which the survival is 48% (inactive). Next, `COc1ccc(NC(=O)CSc2nnc(NC(=O)Nc3ccccc3)s2)cc1OC`: 86% (inactive); `Cc1ccc(N(C)C(=O)C2CCN(S(=O)(=O)c3cn(C)cn3)CC2)cc1`: 37% (active).
